Among the test systems are HCT-15 colon; HT29 colon; SNB-75 CNS; SNB-19 CNS; U251 CNS; PC-3 prostate; SK-MEL-5 melanoma; UACC-62 melanoma; LOX IMVI melanoma; SK-MEL-28 melanoma; SK-MEL-2 melanoma; EKVX NSCLC; SN12C renal; TK-10 renal; ACHN renal; CAKI-1 renal; A498 renal; CCRF-CEM leukemia; MOLT-4 leukemia; UO-31 renal.
Common to all, as to experiment: NCI-60 one-dose screen, 48 h (100 = growth as untreated, 0 = no growth, -100 = all killed)
Conditions in all cases: 10 µM unless noted

This is part of a sample that, as a whole, favours compounds with a hit. Of some 83,000 tested, about 20% had one in any assay.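 Interpretation: 100, growth as untreated; towards 0, rising growth inhibition; 0, no net growth; 0 to -100, cell death. Compounds scoring below 10 were considered active.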 A number with no mark means an inactive call. Calls of active or inactive are those of the source.

As to `COP(=O)(OC)C(c1ccc(O)cc1)(c1ccc(O)cc1)c1ccc(O)cc1`, the growth was 102% in the test with HCT-15 colon; 110% in the test with HT29 colon; 112% with SNB-75 CNS; 106% with SNB-19 CNS; 105% with U251 CNS; 92.8% in the test on PC-3 prostate. Moreover, the growth was 87.3% in the test with SK-MEL-5 melanoma; 98.7% with UACC-62 melanoma; 103% in the test on LOX IMVI melanoma; 118% in the test with SK-MEL-28 melanoma; 101% in the test on SK-MEL-2 melanoma; 113% in the test with EKVX NSCLC. Further, the growth is 105% in the test on SN12C renal; 124% in the test on TK-10 renal; 103% in the test on ACHN renal; 94.9% in the test on CAKI-1 renal; 98.7% in the test on A498 renal; 5.74% (active) in the test on CCRF-CEM leukemia. Moreover, in the test with MOLT-4 leukemia, the growth is 94.3%.

For `Cc1ccc(N/N=C(/C(=O)c2ccc(Cl)cc2)c2nc(C)cc(=O)[nH]2)cc1`, the growth in the test with HCT-15 colon is 111%; with HT29 colon, 111%; with SNB-75 CNS, 116%; in the test with SNB-19 CNS, 104%; in the test with U251 CNS, 103%; in the test on PC-3 prostate, 95%. Also, the growth with SK-MEL-5 melanoma is 82.5%; in the test with UACC-62 melanoma, 90.8%; in the test with LOX IMVI melanoma, 92.6%; in the test with SK-MEL-28 melanoma, 118%; with SK-MEL-2 melanoma it was 95.3%; in the test on EKVX NSCLC it was 91.5%. Besides, the growth in the test with SN12C renal was 100%; in the test on TK-10 renal it was 136%; in the test with ACHN renal, 99.1%; in the test on CAKI-1 renal, 113%; in the test with A498 renal, 108%; in the test with CCRF-CEM leukemia, -15.1% (active). Also, the growth with MOLT-4 leukemia is 98.6%.

With `Nc1ccccc1C#Cc1ccccc1C#Cc1ccc(OCCCCCCOc2ccc(C#Cc3ccccc3C#Cc3ccccc3N)cc2)cc1`, the growth in the test on HCT-15 colon was 106%; in the test on HT29 colon, 108%; in the test on SNB-75 CNS, 105%; in the test with SNB-19 CNS, 112%; in the test on U251 CNS, 100%; with PC-3 prostate, 97%. For the same compound, the growth in the test with SK-MEL-5 melanoma is 82.4%; with UACC-62 melanoma, 96.6%; in the test on LOX IMVI melanoma, 103%; in the test with SK-MEL-28 melanoma, 109%; in the test on SK-MEL-2 melanoma it was 103%; in the test on EKVX NSCLC, 89.3%. Further, the growth is 99.4% in the test with SN12C renal; 141% in the test with TK-10 renal; 102% with ACHN renal; 91.6% in the test with CAKI-1 renal; 116% in the test on A498 renal; -59.7% (active) in the test on CCRF-CEM leukemia. Also, in the test on MOLT-4 leukemia, the growth was 103%.

Turning to `O=C1C(=O)c2c(nc3ccc(Cl)cn23)-c2ccccc21`, the growth was -100% (active) in the test with HCT-15 colon; -84.8% (active) in the test on HT29 colon; -87.7% (active) with SNB-75 CNS; -100% (active) in the test on SNB-19 CNS; -100% (active) with U251 CNS; -86.6% (active) with PC-3 prostate. The growth with SK-MEL-5 melanoma was -100% (active); in the test on UACC-62 melanoma it was -100% (active); in the test with LOX IMVI melanoma, -100% (active); in the test with SK-MEL-28 melanoma, -100% (active); with SK-MEL-2 melanoma, -90.2% (active); in the test on EKVX NSCLC, -95.6% (active). The growth in the test with SN12C renal was -100% (active); in the test with TK-10 renal, -86.3% (active); in the test on ACHN renal, -100% (active); in the test with CAKI-1 renal it was -95.4% (active); with A498 renal, -100% (active); with CCRF-CEM leukemia, -49.6% (active). Besides, the growth in the test on MOLT-4 leukemia was -94.5% (active).

Regarding `COc1ccc2c(c1)sc1nc(-c3ccc(N(C)C)cc3)cn12`, the growth in the test with HCT-15 colon is 116%; in the test with HT29 colon, 113%; with SNB-75 CNS it was 162%; in the test on SNB-19 CNS, 95.3%; with U251 CNS it was 98.3%; in the test with PC-3 prostate, 60.6%. In addition, the growth in the test with SK-MEL-5 melanoma was 108%; with UACC-62 melanoma, 104%; in the test with LOX IMVI melanoma, 113%; with SK-MEL-28 melanoma, 144%; with SK-MEL-2 melanoma it was 88.6%; with EKVX NSCLC it was 101%. In addition, the growth was 123% in the test with SN12C renal; 132% in the test on TK-10 renal; 135% with ACHN renal; 86.2% in the test on CAKI-1 renal; 111% with A498 renal; 71.2% with CCRF-CEM leukemia. For the same compound, in the test on MOLT-4 leukemia, the growth is 76.7%.

In the case of `COc1cccc(-c2nc3cc(NC(=O)c4ccc(Cl)c(C#N)c4)ccc3o2)c1`, the growth was 51.6% in the test on HCT-15 colon; -3.37% (active) with HT29 colon; -2.82% (active) in the test on SNB-75 CNS; 5.09% (active) with SNB-19 CNS; -12.9% (active) in the test on U251 CNS; 14.4% in the test with PC-3 prostate. The growth with SK-MEL-5 melanoma was 5.38% (active); in the test with UACC-62 melanoma, 38.6%; with LOX IMVI melanoma, 21.9%; in the test on SK-MEL-28 melanoma it was -7.87% (active); in the test on SK-MEL-2 melanoma it was 63.8%; in the test with SN12C renal, 40.2%. Further, the growth is 34.3% in the test with UO-31 renal; -12.5% (active) in the test on TK-10 renal; 36.2% in the test with ACHN renal; 26.4% in the test on CAKI-1 renal; 61.6% with A498 renal; 71.1% in the test on CCRF-CEM leukemia. In addition, the growth in the test on MOLT-4 leukemia is 78.4%.

As to `NS(=O)(=O)c1ccc(N2CC(c3nc4ccccc4[nH]3)CC2=O)cc1` (stereo not drawn), the growth with HCT-15 colon was 107%; with HT29 colon it was 97.8%; in the test with SNB-75 CNS, 67.9%; in the test on SNB-19 CNS, 101%; in the test on U251 CNS, 99.7%; in the test on PC-3 prostate, 90.8%. Also, the growth is 99.8% with SK-MEL-5 melanoma; 97.4% in the test with UACC-62 melanoma; 94.2% in the test with LOX IMVI melanoma; 103% in the test on SK-MEL-28 melanoma; 102% with SK-MEL-2 melanoma; 97.3% in the test with SN12C renal. Further, the growth is 76.6% in the test with UO-31 renal; 128% in the test with TK-10 renal; 91.9% with ACHN renal; 97.3% in the test on CAKI-1 renal; 110% in the test with A498 renal; 98.3% in the test on CCRF-CEM leukemia. In addition, the growth with MOLT-4 leukemia was 96.3%.

For the origin of these results see PubChem BioAssay (NCI).
